# In all, about 5,800 sequences were measured (“enrichment r”: median about 0.54, highest 2% from about 16 on). The entries come from a sample that favours the highest values as a whole.
# B1: ENSG00000136451:be:win_1501|CDS_3pUTR|ENSG00000136451|bound_else_gene|NA|bound_elsewhere_windowed (ssRNA)
# RNA: GGGAGUUCUACAGUCCGACGAUCGCAAUGAGACCUGUAGAGAGCAUGCCUUUCUUGCCCCAAGCUUUGCCUACAUCACCGCCUUGGUAAACAGUAUUAUAAAAUCAAAAUAUGGGUAAAAGUAAAUAUUUACCAGCAACUUAACAACAGAGGAUUGAGCAUCA
# B2: chr8:41262032:41262394:-|3pUTR|ENSG00000104332|msi1|total|mutant (ssRNA)
# RNA: GGGAGUUCUACAGUCCGACGAUCGGCCGUUCUGACCUGUUGCCAGCAGAUACACAGGACAUGGAUGAAAUUCCCGUUUCCUCCCGUUUCUUCCUGCCGUACUCCUCUUUCCGAUCCUAAGUCUCUUACAAAAGCUUUGAAUACCAACAGAGGAUUGAGCAUCA
# B3: chr1:6522505:6522606:-|3pUTR|ENSG00000162408|msi1|FALSE|unique (ssRNA)
# RNA: GGGAGUUCUACAGUCCGACGAUCCUGGGAUUACAGGCGUGAGCCACUGCGCCUGGCCUGAAGCUAUUCUUUACAAAAGCUCUUAGUUUUUGUUUGUUUGUUUGUUUUUUUCUUUUGCGACGGACUCUCUGUCGCCAAGGCUGGCAACAGAGGAUUGAGCAUCA
# B4: chr12:95077336:95077437:-|3pUTR|ENSG00000180263|msi1|FALSE|unique (ssRNA)
# RNA: GGGAGUUCUACAGUCCGACGAUCUCCUCAUUGACCCAUCCGCAUCUCUGUUUAUCCAAGACUUCUCUGUGAUAGCUGACCCUUAGUCUUUCUCUCCCCUAUUCCUCCAGACUAGAUCCUGUCUCCUUCCUGCAGCCCCGACACCAACAGAGGAUUGAGCAUCA
# B5: chr2:121605696:121605828:-|CDS|ENSG00000074054|unk|total|mutant (ssRNA)
# RNA: GGGAGUUCUACAGUCCGACGAUCGACCGACUAUUUCUCAGACAAACAGAAGUCUGCUGACCUUGAGCAUGACCAGACCAUGUCCGAUAAACUUGUGGAUGGACUUGCUACCUCUUGGGUGAACUCCCGCAAUUACAAGGUAAGCAACAGAGGAUUGAGCAUCA
# B6: chr10:24583932:24584033:-|3pUTR|ENSG00000107863|unk|total|mutant (ssRNA)
# RNA: GGGAGUUCUACAGUCCGACGAUCAACAAAAGUGCCUCAUCAUAAAAAUACAGUUGGUUUUCCGGGUGCCAUAUUGUUAAAAUCCGAUAACUUACUUACAUUGAAUAAACGAAUGCGUUUUAUUGGUAACAGAUAUCAUUACAUCAACAGAGGAUUGAGCAUCA
# Biological target: MSI1 full-length (mouse, UniProt Q61474 1-362)
# Assay: nsRBNS (natural sequence RNA bind-n-seq); RBNS binding buffer (assumed for nsRBNS): 25 mM Tris pH 7.5, 150 mM KCl, 3 mM MgCl2, 0.01% Triton X-100, 500 ug/ml BSA, 20 U/ml SUPERase-In, 4 C; UNK is unkempt and MSI1 is Musashi-1; names of the RNAs are library labels; protein concentration not given here; high values mean tight binding
# MSI1 full-length, sequence (Q61474 whole entry): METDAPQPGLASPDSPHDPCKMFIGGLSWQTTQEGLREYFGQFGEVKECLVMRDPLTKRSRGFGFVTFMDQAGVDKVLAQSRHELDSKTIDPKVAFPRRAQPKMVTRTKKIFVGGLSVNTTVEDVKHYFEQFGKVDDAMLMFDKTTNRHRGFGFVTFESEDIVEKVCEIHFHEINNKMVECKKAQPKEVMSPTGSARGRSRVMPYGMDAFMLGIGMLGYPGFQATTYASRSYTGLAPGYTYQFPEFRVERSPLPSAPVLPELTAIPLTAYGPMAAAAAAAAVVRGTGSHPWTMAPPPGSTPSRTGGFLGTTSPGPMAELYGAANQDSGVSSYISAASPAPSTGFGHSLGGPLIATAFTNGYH
row,Binder,binding signal [enrichment R]
1,B1,0.827
2,B2,0.417
3,B3,0.372
4,B4,1.24
5,B5,0.532
6,B6,0.389

# — article PMC12136788
